PubChem BioAssay
Values joined by “and” are separate entries in the source; they are usually repeats but may differ in a detail not shown here. Identical values can stand only once. Active and inactive are the calls of the source.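 The calls were made as follows, unless noted: active = thallium flux through the channel raised or lowered by more than 3 SD from vehicle-only wells, actives on both sides; inactive = the rest.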

Assays:
[1] = system: Hepatitis C virus NS3 helicase; test: HCV NS3 helicase inhibitors, primary screen, biochemical, fluorescence polarization, NIH Clinical Collection (AID 743270; call rule not given here); conditions: NS3 helicase binding to Cy5-dT15 DNA, stronger effect = higher value, concentration not given here
[2] = biological target: Single-stranded DNA-binding protein (Escherichia coli (strain K12)) (UniProt P0AGE0); test: E. coli SSB displacement from DNA, counter-screen for HCV NS3 helicase inhibitor project, biochemical, fluorescence polarization, NIH Clinical Collection (AID 743271; in the data active = inhibition above about 28%); conditions: stronger effect = higher value, concentration not given here
[3] = fluorescence interference in NS3h assay format, artefact control for HCV NS3 helicase inhibitor project, biochemical, NIH Clinical Collection (AID 743272; call rule not given here;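 also: HCV NS3 helicase with a Cy5 labelled single stranded DNA probe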); conditions: fluorescence interference counterscreen, stronger effect = lower value
[4] = stimulators of nuclear beta-catenin in C2C12, primary screen, imaging, WNT3A-conditioned medium, mouse C2C12, NPC library (AID 1117326; in the data active = nuclear beta-catenin stimulation mostly above about 4.2%, no sharp cut-off; inactive = mostly below about 10%); conditions: stronger effect = higher value
[5] = stimulators of insulin release from INS-1E, primary screen, cell-based, 5 mM glucose, NPC library (AID 1117329;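 active = compound raises insulin release from rat beta cells at 5 mM glucose, no numeric limit stated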); conditions: rat INS-1E insulin secretion, at 10 µM, stronger effect = higher value
[6] = growth inhibition of GSK3B-pretreated HCT116 cells – cell-based, CellTiter-Glo, 0.2 to 20 µM (AID 1117336;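 active = compounds lowering colon cancer cell viability after pretreatment blocking the GSK3B kinase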); conditions: HCT116 viability after GSK3B inhibitor, at 20 µM, stronger effect = higher value
[7] = inhibition of endothelial tube formation, primary screen, imaging, VEGF stimulated, CD31 staining, tube area, NPC library (AID 1117340;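 active = compound that reduces growth-factor-driven endothelial tube area in a mixed cell culture, no cutoff stated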); conditions: VEGF-stimulated ADSC/ECFC co-culture, at 10 µM, stronger effect = higher value
[8] = glucagon-like peptide 1 release enhancers, primary assay, NCI-H716 cell line, NPC library (AID 1117341;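 active = compound raises GLP1 secretion from the human gut endocrine cells, with no numeric limit stated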); conditions: NCI-H716 cells, at 10 µM, stronger effect = higher value
[9] = HCT116 colon cancer cell growth inhibition, primary screen, CellTiter-Glo luminescence, NPC library (AID 1117342;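 active = compounds that lower survival of HCT116 colon cancer cells in the luminescence readout, no numeric limit stated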); conditions: at 20 µM (top of the series)
[10] = CellTiter-Glo luminescent readout of SW480 viability loss, NPC library primary (AID 1117343;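 active = compounds that lower viability of the colon cancer cells in the luminescence readout, with no numeric limit stated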); conditions: CellTiter-Glo luminescence; at 20 µM (top of the series)
[11] = decreased DLD-1 cellular survival, CellTiter-Glo luminescent readout, NPC compound collection, primary HTS (AID 1117346;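 active = compounds that lower survival of DLD-1 colon cancer cells in the luminescence readout, no cutoff given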); conditions: DLD-1 viability, CellTiter-Glo luminescence; at 20 µM (top of the series)
[12] = biological target: 6-phosphogluconate dehydrogenase, decarboxylating (Homo sapiens) (UniProt P52209); test: 6PGD enzyme inhibitors, primary screen, biochemical, human, recombinant enzyme, NADPH absorbance (AID 1159550;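 active = at least 20% inhibition of 6-phosphogluconate dehydrogenase activity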); conditions: recombinant 6PGD, NADPH absorbance 341 nm; at 10 µM; stronger effect = higher value
[13] = differential killing of epithelial or mesenchymal cells, primary screen, imaging, PC-3E GFP, TEM4-18 mCherry, co-culture (AID 1345086;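 active = compounds killing one labelled cell type while sparing the other, by normalised counts and ratio limits, not self-fluorescent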;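 as to all read-outs here: cells exposed to compound for 72 h before imaging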;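 as to red/green cell ratio (normalised): normalised mesenchymal count divided by normalised epithelial count so high means epithelial killing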); conditions: imaging cell counts, at 1 µM; for red/green cell ratio (normalised): actives lie on both sides, counts scaled to control wells, 1 = unselective
[14] = survival rescue of mitochondrial mutant cells in low glucose, primary screen, MELAS cybrids, Rieske KO mouse fibroblasts, CellTiter-Glo (AID 1508586;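 active = mean z-score across replicates of 1.96 or higher in either the MELAS or the Rieske mutant cell line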;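 also: z relative to plate mean and SD of compound and empty wells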)
[15] = biological target: NAD(+) hydrolase SARM1 (Homo sapiens) (UniProt Q6SZW1); test: SARM1 TIR NADase inhibitors, cell lysate, NAD-Glo luminescence (AID 1508614;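 active = compound whose remaining NAD level is above about 45 nM, limit read from the data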;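 also: higher remaining NAD means stronger inhibition of SARM1 NADase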); conditions: SAM-TIR HEK293T lysate NADase, at 1 µM, stronger effect = higher value
[16] = biological target: Mitogen-activated protein kinase 7 (Homo sapiens) (UniProt Q13164); test: ERK5 transactivation activators in reporter cells, primary screen, cell-based, HTS (AID 1508626;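 active = luciferase signal above three times the same-plate solvent-only control wells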;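 also: luciferase driven by Gal4-ERK5 fusion binding five Gal4 sites before minimal TATA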); conditions: HeLa Gal4-ERK5 transactivation, 18 h, at 5 µM, stronger effect = higher value
[17] = system: F380Y; test: modulators of BK channel variants, profiling panel, selectivity assay, cell-based, U2OS BacMam, thallium flux, beta subunits (AID 1259406); conditions: at 30 µM;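 also: initial slope of Thallos dye fluorescence rise after thallium is added; log ratio against the mean of 0.3% DMSO vehicle wells on the same plate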
[18] = system: F380Y/beta2Delta; test: as above; conditions: at 30 µM
[19] = biological target: Calcium-activated potassium channel subunit alpha-1 (Homo sapiens) + Leucine-rich repeat-containing protein 26 (Homo sapiens) (UniProt Q12791+Q2I0M4); test: as above; conditions: F380Y/Slo1WT/gamma1, at 30 µM
[20] = sensitizers of A549 cells to miR-34 induction, primary screen, imaging, A549 dox-inducible miR-34, nuclei and caspase counts (AID 1347080;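 active = compounds whose cell count with miR-34 switched on is under 0.7 times the count with it off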); conditions: A549 miR-34 inducible, Hoechst nuclei count, 48 h
[21] = measured here: epithelial PC-3E GFP cell survival
[22] = measured here: mesenchymal TEM4-18 mCherry cell survival
[23] = MELAS cybrid survival, CellTiter-Glo 48 h, stronger effect = higher value
[24] = Rieske KO mouse fibroblast survival, CellTiter-Glo 72 h
[25] = stronger effect = lower value, cell number ratio, induced over uninduced

Sequence of NAD(+) hydrolase SARM1 (Homo sapiens) (Q6SZW1 whole entry, looked up, the tested form may be a part): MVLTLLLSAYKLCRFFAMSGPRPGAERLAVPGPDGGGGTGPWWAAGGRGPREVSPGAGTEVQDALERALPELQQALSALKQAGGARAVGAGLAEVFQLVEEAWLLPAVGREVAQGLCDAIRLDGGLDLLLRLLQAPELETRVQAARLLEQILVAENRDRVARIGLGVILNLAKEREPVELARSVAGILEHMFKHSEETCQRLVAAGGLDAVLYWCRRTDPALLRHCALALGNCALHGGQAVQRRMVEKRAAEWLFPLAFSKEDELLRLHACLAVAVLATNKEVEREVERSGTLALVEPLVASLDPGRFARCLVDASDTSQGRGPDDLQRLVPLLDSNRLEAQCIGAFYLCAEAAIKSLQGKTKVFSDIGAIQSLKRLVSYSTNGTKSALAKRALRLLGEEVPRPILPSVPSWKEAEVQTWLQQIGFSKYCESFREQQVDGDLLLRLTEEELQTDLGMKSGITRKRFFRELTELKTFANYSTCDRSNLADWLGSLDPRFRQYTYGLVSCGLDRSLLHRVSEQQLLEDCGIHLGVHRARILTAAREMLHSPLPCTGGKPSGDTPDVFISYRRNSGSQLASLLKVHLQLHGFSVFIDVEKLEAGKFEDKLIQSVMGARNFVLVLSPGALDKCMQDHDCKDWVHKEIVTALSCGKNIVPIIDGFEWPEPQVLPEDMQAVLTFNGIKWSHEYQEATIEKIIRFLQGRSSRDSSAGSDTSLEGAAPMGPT
Sequence of 6-phosphogluconate dehydrogenase, decarboxylating (Homo sapiens) (P52209 whole entry, looked up): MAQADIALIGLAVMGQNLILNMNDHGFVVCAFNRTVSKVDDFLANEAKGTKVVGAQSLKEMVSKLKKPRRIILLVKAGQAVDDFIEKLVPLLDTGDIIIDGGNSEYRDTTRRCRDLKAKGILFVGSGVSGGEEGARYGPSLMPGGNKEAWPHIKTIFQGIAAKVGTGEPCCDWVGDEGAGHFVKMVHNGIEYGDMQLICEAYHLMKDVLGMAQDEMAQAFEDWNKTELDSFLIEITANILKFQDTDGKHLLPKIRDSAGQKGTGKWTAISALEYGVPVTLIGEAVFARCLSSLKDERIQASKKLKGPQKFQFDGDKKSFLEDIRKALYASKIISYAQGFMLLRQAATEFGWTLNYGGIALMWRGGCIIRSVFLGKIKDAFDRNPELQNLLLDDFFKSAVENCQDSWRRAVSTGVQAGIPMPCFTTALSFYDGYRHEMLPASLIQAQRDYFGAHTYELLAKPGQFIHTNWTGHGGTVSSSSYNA
Sequence of Calcium-activated potassium channel subunit alpha-1 (Homo sapiens) + Leucine-rich repeat-containing protein 26 (Homo sapiens) (Q2I0M4 whole entry, looked up, one chain of several): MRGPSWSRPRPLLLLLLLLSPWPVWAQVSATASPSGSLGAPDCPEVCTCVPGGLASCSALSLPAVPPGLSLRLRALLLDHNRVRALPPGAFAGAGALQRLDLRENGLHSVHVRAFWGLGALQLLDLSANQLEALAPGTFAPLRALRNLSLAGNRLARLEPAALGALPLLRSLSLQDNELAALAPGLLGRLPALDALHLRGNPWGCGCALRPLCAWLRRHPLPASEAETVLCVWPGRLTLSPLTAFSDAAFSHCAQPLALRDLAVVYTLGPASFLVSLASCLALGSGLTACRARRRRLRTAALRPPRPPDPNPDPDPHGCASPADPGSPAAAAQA
Sequence of Mitogen-activated protein kinase 7 (Homo sapiens) (Q13164 whole entry, looked up, the tested form may be a part): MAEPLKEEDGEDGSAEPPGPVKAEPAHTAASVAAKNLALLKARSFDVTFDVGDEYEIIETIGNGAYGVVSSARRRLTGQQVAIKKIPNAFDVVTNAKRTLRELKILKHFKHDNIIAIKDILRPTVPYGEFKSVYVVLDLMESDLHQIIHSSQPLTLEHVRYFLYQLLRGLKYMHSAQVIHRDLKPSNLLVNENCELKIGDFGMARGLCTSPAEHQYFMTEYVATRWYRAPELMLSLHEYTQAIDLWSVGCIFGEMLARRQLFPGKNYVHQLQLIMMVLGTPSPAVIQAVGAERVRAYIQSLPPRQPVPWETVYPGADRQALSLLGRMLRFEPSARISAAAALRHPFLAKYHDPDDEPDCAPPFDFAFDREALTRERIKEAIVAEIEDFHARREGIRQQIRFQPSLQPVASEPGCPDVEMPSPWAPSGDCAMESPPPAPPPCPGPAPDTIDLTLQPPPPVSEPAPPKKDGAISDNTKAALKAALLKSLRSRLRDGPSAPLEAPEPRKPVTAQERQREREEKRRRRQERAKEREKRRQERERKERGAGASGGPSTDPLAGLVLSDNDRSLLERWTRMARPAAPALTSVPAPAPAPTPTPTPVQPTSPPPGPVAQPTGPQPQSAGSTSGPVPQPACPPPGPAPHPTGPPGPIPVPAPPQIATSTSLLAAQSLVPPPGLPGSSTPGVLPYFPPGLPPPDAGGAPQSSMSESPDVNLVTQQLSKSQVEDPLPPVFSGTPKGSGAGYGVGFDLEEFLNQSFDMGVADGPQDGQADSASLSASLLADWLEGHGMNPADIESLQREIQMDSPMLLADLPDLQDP

CC(N=C(NC#N)Nc1ccncc1)C(C)(C)C (centres undefined)
1.72: normalised cell number [13, 22]
-0.266 and 0.371: z-score [14, 24]
1.21: normalised cell number [13, 21]
-1.6%: nuclear beta-catenin stimulation ([4]; stimulation, at 2 µM)
inactive: inhibition [1] -0.22% | inhibition [2] 1.97% | fluorescence ratio [3] 0.95 | nuclear beta-catenin stimulation ([4]; at 10 µM) -0.6% | insulin secretion stimulation [5] 2.1% | viability decrease [6] -8.9% | tube area decrease [7] -9.6% | GLP1 secretion stimulation [8] -3.6% | inhibition of viability [9] 12.1% | viability decrease (inhibition) [10] -10.1% | viability decrease (inhibition) [11] 5.8% | inhibition [12] -10.6% | red/green cell ratio (normalised) [13] 1.42 | z-score [14, 23] 0.121 and 0.328 | remaining NAD [15] 10 nM | luciferase signal [16] 64 AU | log fold change Tl+ flux [17] -0.0323 | log fold change Tl+ flux [18] 0.0089 | log fold change Tl+ flux [19] -0.0269

NS(=O)(=O)c1cc(C2(O)NC(=O)c3ccccc32)ccc1Cl (centres undefined)
1.92 and 1.71 and 1.64: fold change ([20]; measured here: relative caspase fold change +Dox/-Dox)
1.3: normalised cell number [13, 22]
11400 and 10400 and 12300: cell count ([20]; measured here: total cells without miR-34 induction)
1.2: normalised cell number [13, 21]
-0.339: z-score [14, 24]
6.2%: nuclear beta-catenin stimulation ([4]; stimulation, at 2 µM)
11100 and 8640 and 10800: cell count ([20]; measured here: total cells with miR-34 induction, stronger effect = lower value)
inactive: inhibition [1] -2.27% | inhibition [2] 1.05% | fluorescence ratio [3] 1 | nuclear beta-catenin stimulation ([4]; at 10 µM) 2.1% | insulin secretion stimulation [5] 0.8% | viability decrease [6] -12.6% | tube area decrease [7] 2.3% | GLP1 secretion stimulation [8] -2% | inhibition of viability [9] -5.17% | viability decrease (inhibition) [10] 16.8% | viability decrease (inhibition) [11] -4% | inhibition [12] 7.34% | red/green cell ratio (normalised) [13] 1.08 | fold change [20, 25] 0.98 and 0.828 and 0.88 | z-score [14, 23] -0.366 | remaining NAD [15] 10 nM | luciferase signal [16] 36 AU | log fold change Tl+ flux [17] -0.0172 | log fold change Tl+ flux [18] -0.039 | log fold change Tl+ flux [19] -0.00177

CC(C)NCC(O)c1cc(O)cc(O)c1 (centres undefined)
0.9%: nuclear beta-catenin stimulation ([4]; stimulation, at 2 µM)
1.02: normalised cell number [13, 21]
1.2: normalised cell number [13, 22]
inactive: inhibition [1] -5% | inhibition [2] -4.29% | fluorescence ratio [3] 1.02 | nuclear beta-catenin stimulation ([4]; at 10 µM) 1.6% | insulin secretion stimulation [5] 1.2% | viability decrease [6] 6% | tube area decrease [7] 3.6% | GLP1 secretion stimulation [8] 2.2% | inhibition of viability [9] -11.2% | viability decrease (inhibition) [10] -1.6% | viability decrease (inhibition) [11] -9.9% | inhibition [12] -6.42% | red/green cell ratio (normalised) [13] 1.18 | fold change [20, 25] 1.13 and 0.914 and 0.836 | z-score [14, 23] 0.509 | remaining NAD [15] 10 nM | luciferase signal [16] 92 AU | log fold change Tl+ flux [17] -0.0466 | log fold change Tl+ flux [18] 0.0418 | log fold change Tl+ flux [19] 0.0135
0.459: z-score [14, 24]
